Measured values as given in publication PMC5540273 (PLoS ONE, 2017).

How the values were obtained:
Details in all cases: concentration: 1 μM, replicates: in singlicate; n = 1
PRKCQ = system: PRKCQ
PRKD1 = system: PRKD1
PRKD2 = system: PRKD2
PRKD3 = system: PRKD3
PRKG1 = system: PRKG1
PRKG2 = system: PRKG2
PRKR = system: T1, PRKR
T1 construct: gene EIF2AK2

PRKX = system: PRKX
PRP4 = system: PRP4
PYK2 = system: T2, PYK2
T2 construct: gene PTK2B

QSK = system: QSK
RAF1 = system: RAF1
RET = system: RET
RIOK1 = system: RIOK1
RIOK2 = system: RIOK2
RIOK3 = system: RIOK3
RIPK1 = system: RIPK1
RIPK2 = system: RIPK2
RIPK4 = system: RIPK4
RIPK5 = system: RIPK5
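Also: KINOMEscan kinase panel screen.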

| Structure (SMILES) | %Inh (PRKCQ) [%] | %Inh (PRKD1) [%] | %Inh (PRKD2) [%] | %Inh (PRKD3) [%] | %Inh (PRKG1) [%] | %Inh (PRKG2) [%] | %Inh (PRKR) [%] | %Inh (PRKX) [%] | %Inh (PRP4) [%] | %Inh (PYK2) [%] | %Inh (QSK) [%] | %Inh (RAF1) [%] | %Inh (RET) [%] | %Inh (RIOK1) [%] | %Inh (RIOK2) [%] | %Inh (RIOK3) [%] | %Inh (RIPK1) [%] | %Inh (RIPK2) [%] | %Inh (RIPK4) [%] | %Inh (RIPK5) [%] |
| --- | --- | --- | --- | --- | --- | --- | --- | --- | --- | --- | --- | --- | --- | --- | --- | --- | --- | --- | --- | --- |
| COc1ccccc1CNC(=O)c1cc(C(=O)c2ccccc2C)c[nH]1 [GSK364507] | 0 | 9 | 1 | 5 | 1 | 2 | 0 | 7 | 23 | 7 | 8 | 25 | 14 | 30 | 0 | 1 | 0 | 9 | 19 | 0 |
| Cc1ccccc1-n1cnc2c(N)ncnc21 [SKF-97510] | 0 | 0 | 0 | 4 | 0 | 0 | 0 | 0 | 0 | 0 | 0 | 0 | 17 | 0 | 0 | 0 | 10 | 0 | 0 | 0 |
| C[C@@H]1CCCCN1c1cc(-c2ccc3c(N)n[nH]c3c2)nc(N)n1 [GSK2258759] | 0 | 0 | 3 | 0 | 0 | 14 | 21 | 15 | 1 | 0 | 0 | 3 | 6 | 47 | 1 | 19 | 0 | 11 | 20 | 0 |
| COc1ccc(Nc2nccc(NCCNC(=O)Nc3ccccc3F)n2)cc1 [GSK1379901] | 0 | 0 | 83 | 0 | 8 | 0 | 1 | 5 | 14 | 8 | 3 | 20 | 17 | 40 | 0 | 39 | 33 | 22 | 11 | 6 |
| Cc1ccc(C(=O)Nc2ccc(Nc3ccnc4cc(-c5ccccn5)ccc34)cc2O)cc1.Cl [GW440146] | 6 | 17 | 0 | 18 | 0 | 0 | 0 | 9 | 12 | 1 | 0 | 8 | 26 | 14 | 3 | 81 | 0 | 52 | 3 | 0 |
| NC(=O)c1nnc2ccccc2c1N | 3 | 0 | 53 | 0 | 0 | 14 | 0 | 1 | 0 | 12 | 22 | 19 | 8 | 64 | 44 | 57 | 0 | 0 | 45 | 0 |
| COc1ccc(C2=C(Nc3cccc(C(=O)O)c3)C(=O)NC2=O)cc1 [SB-390765] | 12 | 0 | 0 | 0 | 0 | 0 | 11 | 0 | 0 | 17 | 27 | 11 | 3 | 13 | 18 | 0 | 0 | 0 | 18 | 31 |
| O=S(=O)(c1ccc(-c2ccnc3[nH]ccc23)cc1)N1CCCC1 [GSK846226] | 0 | 0 | 3 | 0 | 36 | 14 | 21 | 28 | 8 | 0 | 0 | 0 | 7 | 86 | 85 | 89 | 8 | 5 | 8 | 16 |
| CS(=O)(=O)c1ccc(-c2c(-c3ncn[nH]3)sc(N3CCOCC3)c2C#N)cc1 | 0 | 19 | 11 | 14 | 12 | 6 | 0 | 32 | 0 | 0 | 0 | 0 | 5 | 0 | 0 | 0 | 6 | 0 | 0 | 18 |
| CCCc1ccc(S(=O)(=O)NC2CCN(c3ccnc(Nc4ccc(F)cc4)n3)C2)cc1 (centres unmarked) [GSK1379715] | 27 | 1 | 0 | 0 | 0 | 0 | 0 | 1 | 20 | 0 | 0 | 15 | 16 | 3 | 0 | 0 | 0 | 0 | 10 | 0 |
